Test results from PubChem BioAssay.

Test: E. coli acrAB mutant growth effects, primary screen, E. coli filamentation inducers, strain DRC39, OD650, 48 h (AID 1179);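 further: screen aims at cell division blockers that make cells filament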
Conditions: E. coli DRC39 delta-acrAB growth, higher = more signal, called active from +8 up or from −8 down

z-score, inactive:
COCC(=C=CC[C@H](O)c1ccc(CO)o1)CCO -0.524, CCCCCN1CC=CC23O[C@@H]4/C=C\CCCOC(=O)C4[C@H]2C(=O)N(C(C)CO)[C@@H]3C1=O (stereo not given in full) 0.945, COc1ccc([Si](C)(C)[C@@H]2[C@@H](CCO)O[C@]3(C(=O)N(Cc4cccc(NC(=O)[C@H](C)O)c4)c4ccccc43)[C@H]2C)cc1 -0.811, Cc1ccc(S[C@]2(C(=O)NCc3ccccc3)CC(=O)N(C3CCCCC3)[C@@H]2c2ccc(CO)cc2I)cc1 0.323, CC(C)c1ccc(NN2C(C(O)c3ccc(F)cc3)C=CC3C(=O)N(c4ccccc4)C(=O)C32)cc1 (stereo not given) 0.127, COC(=O)[C@@]1(Cc2ccccc2)[C@H]2c3cc(C(=O)N4CCCC4)n(CCc4ccccn4)c3C[C@H]2CN1C(=O)c1ccccc1 -0.906, CCCN1C(=O)[C@]2(Cc3ccccc31)N=C(c1ccc(OCCCO)cc1)O[C@@H]2c1ccccc1 -0.413, O=C1[C@H]2C=C(I)[C@H](C[C@@H]2OCCOCCO)[C@@]12CO2 -0.175, CCCCCCc1nc(Cc2cc(OC)c(OC)c(OC)c2)cc2c1[Si](C(C)C)(C(C)C)OC2 -0.279, COC(=O)C(CC#Cc1ccc2c(c1)[C@]1(C(=O)N2)[C@H](c2ccc(O)cc2)N2[C@H](c3ccccc3)[C@H](c3ccccc3)OC(=O)[C@H]2[C@@H]1C(=O)NC[C@H](O)c1ccccc1)C(=O)OC -0.138, COCCOC(=O)N1C(=O)[C@@]2(c3cc(C#CC4=CCCCC4)ccc31)[C@H](c1ccccc1OCCO)N1[C@H](c3ccccc3)[C@H](c3ccccc3)OC(=O)[C@H]1[C@@H]2C(=O)N1CCN(c2ncccn2)CC1 -1.22, O[C@@H](Cc1ccccc1)[C@@H](/C=C/C1CC1)N(CC#Cc1ccccc1)Cc1ccccc1Br -0.232, COc1cc2c(cc1O)C=[N+](Cc1sc3ccccc3c1Cl)CC2 0.128, COc1ccc(C#Cc2ccc3c(c2)[C@]2(C(=O)N3)[C@H](C(=O)O)[C@H]3C(=O)O[C@H](c4ccccc4)[C@H](c4ccccc4)N3[C@@H]2c2ccc(O)cc2)cc1 -0.94, Cn1cccc1C(O)C1C=CC2C(=O)N(c3ccccc3)C(=O)C2N1Nc1ccccc1 (stereo not given) 0.881, Cc1ccc(F)cc1S(=O)(=O)N[C@@H]1CCN(Cc2ccc(Br)cc2)C1 -0.795, CC1CC/C=C\[C@H]2OC34C=CCN(Cc5ccccc5)C(=O)[C@H]3N(C(CO)C(C)C)C(=O)[C@@H]4C2C(=O)O1 (stereo not given in full) 0.523, CCOC(=O)C1=C[C@@H](C(C)C)N(S(=O)(=O)c2ccc(C)cc2)[C@H]1c1ccc(C(F)(F)F)cc1 -0.442, COCCCNC(=O)[C@@]1(Sc2ccc(C)cc2)CC(=O)N(C2Cc3ccccc3C2)[C@@H]1c1ccc(CO)cc1 0.568, C[N+](C)(C)CCCC[C@@H]1NC(=O)[C@@H]2C[C@H](C(=O)NCCCCCCN)[C@H](c3cccc(OCCO)c3)N2C1=O 0.743, C=CCC(OC(C)=O)[C@@H]1[C@@H](N(Cc2ccc(-c3ccccc3)cc2)C(=O)c2ccc(-c3ccccc3)cc2)c2cc(OCCCO)ccc2N1C(=O)c1ccc2ccccc2c1 (stereo not given in full) -0.756, CC1CC/C=C\[C@H]2OC34C=CCN(C(C)C)C(=O)[C@H]3N(CCO)C(=O)[C@@H]4C2C(=O)O1 (stereo not given in full) 0.341, CCCNC(=O)[C@@H]1c2ccccc2C(=O)N(Cc2ccc(OC(F)(F)F)cc2)[C@H]1c1ccc(CO)cc1 1.34, CC(C)NC(=O)[C@@]1(C)c2ccccc2C(=O)N(Cc2ccc(OC(F)(F)F)cc2)[C@H]1c1ccc(CO)cc1 -0.6, COc1ccc(CCNC(=O)[C@@]2(Cc3ccccc3I)c3ccccc3C(=O)N(C3CCCCC3)[C@H]2c2ccc(CO)cc2)cc1 0.197
